Reference: ChEMBL document CHEMBL3433997, “St. Jude Leishmania screening dataset” (2016)

How the values were obtained:
Format in all cases: functional
[1] = target: Solute carrier family 2, facilitated glucose transporter member 1 (Homo sapiens) (UniProt P11166); assay: ST_JUDE_LEISH: Cytotoxicity at 2uM final concentration against transgenic Leishmania Mexicana promastigotes LmGLUT1 that are glucose transport deficient and complemented with the human glucose transporter GLUT1. Activity is measured by DNA content using SYBR green in vitro
Chain of Solute carrier family 2, facilitated glucose transporter member 1 (Homo sapiens) (P11166 whole entry): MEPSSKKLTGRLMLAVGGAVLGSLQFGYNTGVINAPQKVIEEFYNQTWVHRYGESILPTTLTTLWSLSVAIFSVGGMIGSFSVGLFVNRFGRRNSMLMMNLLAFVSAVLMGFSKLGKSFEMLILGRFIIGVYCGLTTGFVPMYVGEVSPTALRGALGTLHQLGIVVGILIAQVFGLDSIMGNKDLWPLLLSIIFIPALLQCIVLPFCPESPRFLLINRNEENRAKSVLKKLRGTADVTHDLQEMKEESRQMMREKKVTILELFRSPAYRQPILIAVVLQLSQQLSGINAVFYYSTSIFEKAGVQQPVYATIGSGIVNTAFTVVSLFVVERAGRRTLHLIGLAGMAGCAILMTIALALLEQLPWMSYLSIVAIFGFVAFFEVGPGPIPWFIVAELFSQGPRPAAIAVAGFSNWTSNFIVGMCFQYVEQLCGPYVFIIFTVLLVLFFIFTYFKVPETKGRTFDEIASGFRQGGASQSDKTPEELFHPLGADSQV

[2] = target: Hexose transporter 1 (Plasmodium falciparum) (UniProt O97467); assay: ST_JUDE_LEISH: Cytotoxicity at 2uM final concentration against transgenic Leishmania Mexicana promastigotes LmPfHT that are glucose transport deficient and complemented with the Plasmodium falciparum hexose transporter. Activity is measured by DNA content using SYBR green in vitro
[3] = target: Glucose transporter (Leishmania mexicana) (UniProt O61059); assay: ST_JUDE_LEISH: Cytotoxicity at 2uM final concentration against transgenic Leishmania Mexicana promastigotes LmGT2 that are glucose transport deficient and complemented with the L. Mexicana glucose transporter 2. Activity is measured by DNA content using SYBR green in vitro

SMILES | inhibition [1] | inhibition [2] | inhibition [3]
O=C(Nc1cccc(CN2CCCN(Cc3cccnc3)CC2)c1)c1ccc(Cl)c(Cl)c1 | 5.01% | 4.16% | 5.38%
CCC1(CC)CN(c2ccccc2)c2ccc(O)cc2S(=O)(=O)C1CC(C)C (centres undefined) | 0.72% | 0.32% | 0.3%
O=C(Nc1ccc(Cl)cc1)c1cc(Cl)ccc1NC(=O)C1CCc2ccccc2O1 (centres undefined) | 5.48% | 2.53% | 1.56%
CCn1cc(C=C2Oc3c(ccc(O)c3CN3CCCCC3)C2=O)c2ccccc21 | 5.49% | 4.09% | 3.27%
CCOc1cc(C(=O)NC2CCN(Cc3ccccc3)C2)ccc1-c1nc2cc(Cl)ccc2[nH]1 (centres undefined) | 6.92% | 3.47% | 6.92%
Cc1cc(C)c2oc(-c3cccc(NC(=O)c4ccc([N+](=O)[O-])o4)c3C)nc2c1 | 11.4% | 10.4% | 1.45%
COc1ccc(CNCCc2cccs2)cc1-c1ccc(S(=O)(=O)NCCN2CCCC2)s1 | 4.99% | 5.45% | 4.66%
CN(c1ccc(NC(=O)Nc2cc(C(F)(F)F)ccc2F)cc1)c1ccnc(NCCN2CCOCC2)n1 | 7.88% | 18.5% | 0.14%
CC(C)NCc1cccc(-c2cccc(NC(=O)c3cccc(Cl)c3)c2)c1 | -0.03% | 0.9% | 4.05%
CC1CCCN1Cc1cccc(-c2ccc(C(=O)NCCOc3ccccc3)s2)c1 (centres undefined) | 72% | 38.9% | 25.7%
Cc1cccc2nc(-c3cccc(-c4ccc(CNCc5ccc(S(C)(=O)=O)cc5)cc4)c3)[nH]c12 | 11.9% | 6.88% | 7.97%
CC(CN(C)C)C(=O)Nc1cccc(-c2ccc(-c3nc4cc(F)ccc4[nH]3)cc2)c1 (centres undefined) | -1.76% | -3.5% | -0.1%
COc1cc(-c2nc(-c3ccc(C(=O)c4ccc(F)cc4)cc3)c(-c3ccccc3)[nH]2)cc(OC)c1O | 3.28% | -0.56% | 0.05%
NC(=O)c1ccccc1Nc1nc(Nc2cc[nH]n2)ncc1Cl | 6.52% | 4.28% | 7.47%
CC(C)C1CCc2nc(N)nc(N)c2C1 (centres undefined) | 2.52% | 4.4% | 0.91%
Cc1ccc2c(N/N=C/c3cccc([N+](=O)[O-])c3)cc(C)nc2c1 | 8.19% | 4.7% | 3.94%
O=C(/C=C/c1ccc(Cl)c(Cl)c1)NCCCCCN1CCN(C(=O)Nc2ccc(C(F)(F)F)cc2)CC1 | 2% | 1.98% | 0.71%
O=C(CCC1CCCC1)N(Cc1ccc(-c2ccc(CNCCc3ccccn3)cc2)cc1)CC1CCCCN1 (centres undefined) | 15.2% | 4.22% | 1.88%
CC1CN(Cc2ccc(-c3ccc(-c4nc5ccccc5[nH]4)cc3)cc2)CC(C)O1 (centres undefined) | 6.34% | 6.82% | 4.66%

SMILES | inhibition [1] | inhibition [2] | inhibition [3]
Cc1ccc2nc(C)n(C3CCN(C(=O)Cc4ccc(F)c(F)c4)CC3)c2c1 | 2.56% | 2% | 2.78%
N#Cc1ccc2c(c1)CCN(CCC1CCC(NC(=O)/C=C/c3ccc4ccccc4c3)CC1)CC2 (centres undefined) | -0.35% | -1.71% | -1.14%
Cc1cc(OCC2CCN(c3ccc(C(=O)NC4CC4)cn3)CC2)ccc1F | 0.67% | 1.45% | -6.22%
CN(C)CCNCc1ncsc1-c1ccc2c(Nc3ccc(F)cc3Cl)ccnc2c1 | 3.88% | 4.3% | 4.59%
CCNc1cc(C(=O)N[C@@H](Cc2ccccc2)[C@H](O)CNC(C)C)cc(N2CC(c3ccccc3)CCS2(=O)=O)c1 (some centres undefined) | 2.23% | 2.11% | 4.05%
CCOC(=O)c1cnc2cc(N3CCCC3)c(Cl)cc2c1OCC | 1.28% | -0.81% | 0.52%
O=C(Nc1ccc2c(c1)CCC2)c1ccc(N2CCN(c3ccncc3)CC2)cn1 | 11.7% | 12.8% | 14.7%
O=C1COC2(CN1CC1CCN(Cc3ccc(O)c(Cl)c3)C1)c1ccccc1-c1ccccc12 (centres undefined) | -0.03% | -0.11% | -0.34%
COC(=O)C1=C(C)NC2=C(C(=O)CC(c3ccc(OC)c(OC)c3)C2)C1c1cccc(O)c1 (centres undefined) | 3.8% | 3.84% | 3.82%
CC(=O)c1c(Nc2c(C)cc(C)cc2C)oc(C)cc1=O | 3.7% | 5.4% | 3.1%
Cc1cccc(C)c1/N=C1\NC(=S)N(c2cccc(Cl)c2)C12CCC(C(C)(C)C)CC2 (centres undefined) | -2.68% | -1.2% | 0.24%
CCCC(C)N(Cc1ccc(C(C)(C)C)cc1)C(=O)c1cccc(C#N)c1 (centres undefined) | -1.28% | 0.07% | -1.38%
CC1(C)N=C(N)N=C(N)N1OCCCc1ccccc1 | 1.22% | 2.68% | 2.65%
O=C(NCCCCN1CCC(c2ccc3ccccc3c2O)CC1)c1ccc(NC(=O)c2ccc(Cl)cc2)cc1 | -0.08% | 1.46% | 0.92%
Cc1cc(N)c2cc(NC(=O)c3cccc4ccccc34)ccc2n1 | 0.77% | 1.19% | 0%
O=C1C[C@@H]([S+]([O-])Cc2nccs2)N1CCOCCCCCCc1ccc(Cl)cc1 (some centres undefined) | 9.09% | 8.24% | 9.2%
FC(F)(F)c1cccc(N=C(S)NN=Cc2ccccn2)c1 | -0.57% | 4.7% | 1.52%
FC(F)(F)c1cc(Nc2ccc(Oc3ccccc3)cc2)c2cc(-c3ccncc3)ccc2n1 | -0.25% | 0.41% | -0.05%
O=C(NCCN1CCC(c2ncc(-c3ccccc3)o2)CC1)c1ccc(NC(=O)c2ccc(Cl)cc2)cc1 | 0.84% | 2.19% | 1.19%
